Experimental data published in the supplement of paper PMC12494721.
Counter-ions that a name gives are not always drawn.

Test system: Klebsiella aerogenes DSM 30053
Assay: growth (OD595) fold change vs plate DMSO controls (fold change (ratio)); higher = more growth
Details: incubation time: 27 h, anaerobic, 37 °C
How it was run: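 Shaken 96-well cultures in mGAM, grown anaerobically for 27 h at 37 °C, were read at 595 nm. OD came from blank-subtracted readings, corrected for background with 20 µM compound solutions in water and scaled by a calibration factor of 5. Growth is the fold change versus the plate's median DMSO control. Values average 2 biological replicates, and any fold change above 1.5 is NA.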

Row | SMILES | growth
1 | CN1CCCN=C1/C=C/c1cccc(O)c1 [Oxantel pamoate] (20 µM) | 1.03
2 | COC(=O)[C@H](c1ccccc1Cl)N1CCc2sccc2C1 [Clopidogrel] (20 µM) | 0.982
3 | CCCCCCCCCCCCCCCCCCCCCC(=O)Nc1ccn([C@@H]2O[C@H](CO)[C@@H](O)[C@@H]2O)c(=O)n1 [Enocitabine] (20 µM) | 0.98
4 | CN(C)CCCN1c2ccccc2[S+]([O-])c2ccc(Cl)cc21 (centres undefined) [Chlorpromazine Sulfoxide] (20 µM) | 0.985
5 | CCN(CC)CCOC(=O)C1(c2ccc([N+](=O)[O-])cc2)CCCC1 [Nitrocaramiphen hydrochloride] (20 µM) | 0.995
6 | COc1ccc(CC2c3cc(OC)c(OC)cc3CC[N+]2(C)CCC(=O)OCCCCCOC(=O)CC[N+]2(C)CCc3cc(OC)c(OC)cc3C2Cc2ccc(OC)c(OC)c2)cc1OC (centres undefined) [Atracurium besylate] (20 µM) | 0.964
7 | O=C(O)C[C@H](O)C[C@H](O)/C=C/c1c(C2CC2)nc2ccccc2c1-c1ccc(F)cc1 [Pitavastatin calcium] (20 µM) | 0.996
8 | CC(Cc1cccc(C(F)(F)F)c1)NCCOC(=O)c1ccccc1 (centres undefined) [Benfluorex] (20 µM) | 0.966
9 | S=c1[nH]cnc2nc[nH]c12 [Mercaptopurine] (20 µM) | 0.98
10 | CC(C(=O)O)c1ccc(N2Cc3ccccc3C2=O)cc1 (centres undefined) [Indoprofen] (20 µM) | 0.973
11 | C[C@@H](O[C@H]1OCCN(Cc2n[nH]c(=O)[nH]2)[C@H]1c1ccc(F)cc1)c1cc(C(F)(F)F)cc(C(F)(F)F)c1 [Aprepitant] (20 µM) | 1
12 | Cc1nnc(NS(=O)(=O)c2ccc(N)cc2)s1 [Sulfamethizole] (20 µM) | 1.06
13 | O=C(Cn1c(=O)sc2ccc(Cl)cc21)N1CCN(CCO)CC1 [Tiaramide Hydrochloride] (20 µM) | 1
14 | Clc1ccc(COC(Cn2ccnc2)c2ccc(Cl)cc2Cl)c(Cl)c1 (centres undefined) [Miconazole] (20 µM) | 1.01
15 | Cc1cn[nH]c1 [Fomepizole] (20 µM) | 0.971
16 | CC[C@H]1OC(=O)[C@H](C)[C@@H](O[C@H]2C[C@@](C)(OC)[C@@H](O)[C@H](C)O2)[C@H](C)[C@@H](O[C@@H]2O[C@H](C)C[C@H](N(C)C)[C@H]2O)[C@](C)(OC)C[C@@H](C)C(=O)[C@H](C)[C@@H](O)[C@]1(C)O [Clarithromycin] (20 µM) | 0.941
17 | CCCC(=O)OCOC(=O)C1=C(C)NC(C)=C(C(=O)OC)C1c1cccc(Cl)c1Cl (centres undefined) [Clevidipine] (20 µM) | 1.01
18 | CC[N+](CC)(CC(=O)Nc1c(C)cccc1C)Cc1ccccc1 [Denatonium benzoate] (20 µM) | 1.02
19 | COc1cc(/C=C/C(=O)N2CCN(CC(=O)N3CCCC3)CC2)cc(OC)c1OC [Cinepazide maleate] (20 µM) | 1.02
20 | COC(=O)C1=C(C)NC(C)=C(C(=O)O[C@H]2CCN(Cc3ccccc3)C2)[C@H]1c1cccc([N+](=O)[O-])c1 [Barnidipine Hydrochloride] (20 µM) | 0.991

Row | SMILES | growth
21 | COCCCOc1ccnc(C[S+]([O-])c2nc3ccccc3[nH]2)c1C (centres undefined) [Rabeprazole sodium salt] (20 µM) | 1.03
22 | CN(C)[C@@H]1C(=O)C(C(N)=O)=C(O)[C@@]2(O)C(=O)C3=C(O)c4c(O)ccc(Cl)c4[C@@H](O)[C@H]3C[C@@H]12 [Demeclocycline hydrochloride] (20 µM) | 0.0385
23 | O=C1[C@H]2CCCC[C@H]2C(=O)N1CCCCN1CCN(c2nsc3ccccc23)CC1 [Perospirone hydrochloride] (20 µM) | 1.01
24 | CC1=C(/C=C/C(C)=C/C=C/C(C)=C/C(=O)O)C(C)(C)CCC1 [Retinoic acid] (20 µM) | 1.1
25 | C[N+]1(C)CCC(OC(=O)C(O)(c2ccccc2)C2CCCC2)C1 (centres undefined) [Glycopyrrolate bromide] (20 µM) | 1.01
26 | COc1ccc2cc([C@H](C)C(=O)O)ccc2c1 [(S)-Naproxen] (20 µM) | 1.02
27 | C1CCC(C(CC2CCCCN2)C2CCCCC2)CC1 (centres undefined) [Perhexiline maleate] (20 µM) | 1
28 | COc1ccc(-c2cc(=O)c3c(O)cc(O[C@@H]4O[C@H](CO[C@@H]5O[C@@H](C)[C@H](O)[C@@H](O)[C@H]5O)[C@@H](O)[C@H](O)[C@H]4O)cc3o2)cc1O [Diosmin] (20 µM) | 1.01
29 | CC(C)N1CCN(c2ccc(OCC3COC(Cn4cncn4)(c4ccc(Cl)cc4Cl)O3)cc2)CC1 (centres undefined) [Terconazole] (20 µM) | 1.01
30 | CCCCNc1ccc(C(=O)OCCN(C)C)cc1 [Tetracaine hydrochloride] (20 µM) | 0.968
31 | CCC(=O)OCC(=O)[C@@]1(OC(=O)CC)[C@H](C)C[C@H]2[C@H]3[C@H]([C@@H](O)C[C@@]21C)[C@@]1(C)C=CC(=O)C=C1C[C@H]3Cl [Alclometasone dipropionate] (20 µM) | 1.01
32 | C#CCN(C)CCCOc1ccc(Cl)cc1Cl [Clorgyline hydrochloride] (20 µM) | 0.95
33 | CCCCS(=O)(=O)N[C@@H](Cc1ccc(OCCCCC2CCNCC2)cc1)C(=O)O [Tirofiban hydrochloride] (20 µM) | 1.01
34 | CC(C)CN(C[C@@H](O)[C@H](Cc1ccccc1)NC(=O)O[C@H]1CCOC1)S(=O)(=O)c1ccc(N)cc1 [Amprenavir] (20 µM) | 0.974
35 | CC[C@H](C)C(=O)O[C@H]1C[C@@H](C)C=C2C=C[C@H](C)[C@H](CC[C@@H]3C[C@@H](O)CC(=O)O3)[C@H]21 [Lovastatin] (20 µM) | 0.995
36 | CN(C)CCN(Cc1ccc(Cl)cc1)c1ccccn1 [Chloropyramine hydrochloride] (20 µM) | 0.92
37 | COC(c1ccccc1)(c1ccccc1)[C@H](Oc1nc(C)cc(C)n1)C(=O)O [Ambrisentan] (20 µM) | 0.991
38 | O=C(O)CCC(=O)Nc1ccc(S(=O)(=O)Nc2nccs2)cc1 [Succinylsulfathiazole] (20 µM) | 1.2
39 | CN(C)CCC=C1c2ccccc2C=Cc2ccccc21 [Cyclobenzaprine hydrochloride] (20 µM) | 0.985
